FLuc inh: inhibitors of firefly (Photinus pyralis) luciferase | P08659 | purified P. pyralis luciferase, luminescence, biochemical | Potency, µM (titrated, usually from 115 µM), usual class: inhibitors | actives 2.5% (n = 76,000) | AID 1347043; further: nearly all actives have a fitted effect of over 65% in size
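Purified 10nM P. pyralis luciferase with 10uM D-luciferin and 10uM ATP in 50mM Tris acetate pH 7.5, 10mM Mg acetate, 0.01% Tween-20, 0.05% BSA. qHTS titration; luminescence read by CCD imager.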
NIH3T3 tox: cytotoxic compounds in NIH 3T3 cells; Potency, µM (top dose mostly 96.7 µM), inactives show at the highest dose activity change, negative = cytotoxicity, usual class: inhibitors; actives 4.3% (n = 94,000); AID 1345082; NIH 3T3 viability, CellTiter-Glo ATP luminescence, 48-72 h; further: nearly all actives have a fitted effect of over 55% in size
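Cells were seeded at 400 per well, treated with pin-transferred compound, and kept 48 or 72 hr at 37 °C before CellTiter-Glo addition and luminescence imaging of cellular ATP.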
NPR1 antag: antagonists of human natriuretic peptide receptor Npr1; P16066; HEK293 hNpr1 GloSensor cGMP, ANP-stimulated luminescence; Potency, µM (titrated, usually from 46.3 µM), for the others: at the highest dose activity change, negative = inhibition, usual class: inhibitors; actives 1.6% (n = 76,000); AID 1347048; calls by dose curve; further: nearly all actives have a fitted effect of over 60% in size
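Compound pre-incubated 30 min at room temperature on GloSensor-loaded HEK293 cells stably carrying hNpr1 and the pGS-40F cGMP biosensor. Stimulation uses hNppA at 0.1 nM final; luminescence is taken at baseline and 20 min post-agonist.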
GPT2 inh: GPT2 alanine aminotransferase inhibition. Potency, µM (doses to about 57.7 µM), for the others: top-dose activity change, negative = inhibition, actives largely listed as inhibitors. actives 0.25% (n = 100,000). Recombinant GPT2, coupled pyruvate oxidase/HRP Amplex Red fluorescence. AID 1671188; further: nearly all actives have a fitted effect of over 60% in size
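Fluorescence of coupled pyruvate oxidase/HRP/Amplex Red system (50uM Amplex, 30 min, dark) reports pyruvate formed by GPT2. Enzyme reaction: 10ng/uL GPT2, 2mM L-alanine, 250uM a-KG, 30 min room temperature, pH 7.5; 50uM AOA control.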
HEK293 tox: HEK 293 cell cytotoxicity; actives 6.6% (n = 94,000); AID 1345083; HEK 293 viability, ATP luminescence (CellTiter-Glo), 48-72 h; Potency, µM (doses to about 115 µM), for the others: at the highest dose activity change, negative = cytotoxicity, hits mostly inhibitors; further: nearly all actives have a fitted effect of over 60% in size
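CellTiter-Glo luminescence (cellular ATP) was read after 48 or 72 hr of compound exposure at 37 degree Celsius. Cells were HEK 293 plated at 250 cells/well.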
* = called active by the depositor; i = inactive; ? = inconclusive; nt = not tested or not shown; ! = not confirmed by another sample; [ ] = dose if it differs, or a comment. This is a sample that favours compounds with a hit; in the whole collection about 10% have one here. Unless noted, the call rests on the fitted dose curve; in most records, active means well fitted curve in the direction sought with a large enough effect; inconclusive means small, poorly fitted or top-dose-only effect, or another doubt; inactive means no such curve, though single readings can be large; an effect the other way counts as inactive or inconclusive. On the % scale 0 is the no-effect control and ±100 the full control effect; potency means the concentration at half of the fitted maximal effect.

SMILES	FLuc inh	NIH3T3 tox	NPR1 antag	GPT2 inh	HEK293 tox
COc1cccc(CN2CCC3(CC2)CC(Cc2nc(C)no2)CCO3)n1 (stereo not given)	i	-17%	1%	i	-15%
Cn1ccnc1-c1ccc(N2CCC(C(O)Cc3ccccc3)CC2)nn1 (stereo not given)	?	?	?	-17%	?
CCNC(=O)C12CCCC=C1N(C1CCCC1)C(=O)CC2 (stereo not given)	40µM*	-13%	-6%	i	4%
CCOc1ccc(CC(=O)N2CCC(Cc3nc(C(C)C)no3)CC2)cc1OCC	i	?	0%	2%	?
Cc1ccc(-c2nnc3ccc(NCc4cccs4)nn23)nc1	i	?	-12%[70.6 µM]	-17%[88.5 µM]	100µM*
O=C(c1cccc(O)c1)N1CCCC(CCc2cccc(C(F)(F)F)c2)C1 (stereo not given)	i	?	2%	i	40µM*
COc1ccc(C(=O)Nc2ccc3c(c2)CN(Cc2cccc(OC)c2OC)C(=O)CO3)cc1OC	i	-25%	3%	-1%	?
Cc1cc(C)c(CNC(=O)c2cc(-c3ccccc3C)cc3ncn(C)c23)c(=O)[nH]1	i	?	-5%[70.6 µM]	2%[88.5 µM]	112µM*
O=C(NCCc1ccncc1)c1cccnc1OC1CCNCC1	i	i	-8%	i	-3%
COc1ccc(-c2cc(N3CCCN(C(=O)c4cc5ccccc5[nH]4)CC3)n[nH]2)cc1	?	35µM*	-19%	i	45µM*
O=C(NC1CCCCCC1)c1ccc2nccn2c1	40µM*	-29%[138 µM]	-16%[70.6 µM]	2%[88.5 µM]	?
CC(C)(C)c1cc(C[C@H]2CNCC[C@H]2CC(=O)N2CCC(Cc3ccccc3)CC2)no1	i	28µM*	3%	i	22µM*
CCC1(CC)CC1C(=O)N1CCC2(CC1)Nc1ccccc1NC2=O (stereo not given)	i	?	?	4%	?
COc1ccccc1-c1ccc2c(C(=O)N3CCN(Cc4ccccc4)CC3)nn(C)c2n1	nt	-16%	nt	-5%	1%
CN(C)c1cc(=O)c2ccnc(-c3ccc(N4CCOCC4)cc3)c2o1	45µM*	?	-1%[70.6 µM]	2%[88.5 µM]	i
O=C(NCCc1ccc(Cl)cc1)c1ccc2oc(-c3ccccn3)nc2c1	nt	-12%	nt	i	?
O=C1NC2(CCN(Cc3ccsc3)C2)COc2ccccc21 (stereo not given)	i	40µM*	4%[70.6 µM]	4%[88.5 µM]	?
COc1ccc(CC2CCOC3(CCN(C(=O)c4cc5ccccc5[nH]4)CC3)C2)cc1 (stereo not given)	i	?	-13%	i	32µM*
CCn1c(=O)c2ccnn2c2ccc(C(=O)Nc3ccc(C)c(F)c3)cc21	i	-6%	4%	1%	45µM*
CN(Cc1nccn1C)C(=O)c1csc2nc(-c3ccc(C(F)(F)F)cc3)cn12	40µM*	?	-11%	-11%	40µM*
CCc1ccc(NC(=O)Cn2c(N3CCC(C)CC3)nc(C)cc2=O)cc1	i	?	?	4%	45µM*
CSc1ccc(NC(=O)c2cc3c(N4CCSCC4)nc(C)cn3n2)cc1	i	?	-17%	i	?
O=C(Nc1ccc2c(c1)OCCO2)C1CCN(C(=O)N2CC3CC(C2)[C@H]2CCCC(=O)N2C3)CC1 (stereo not given in full)	20µM*	4%	3%	i	5%
COCc1ccc2c(c1)c(OC(C)(C)C(=O)Nc1ccccn1)nn2Cc1ccccc1	i	?	-4%[70.6 µM]	-11%[88.5 µM]	63µM*
O=C(c1cccc(Cl)c1)N1CCC(C(=O)N2CCC(c3nc4ncccc4[nH]3)C2)CC1 (stereo not given)	nt	-14%	nt	-7%	1%
SMILES	FLuc inh	NIH3T3 tox	NPR1 antag	GPT2 inh	HEK293 tox
COc1ccc(-c2cc(-c3cccc(CO)c3)cn3cncc23)cn1	i	40µM*	-2%[70.6 µM]	-6%[88.5 µM]	?
O=C(NCCC1=CCCCC1)C1CCN(C(=O)N2CC3CC(C2)[C@H]2CCCC(=O)N2C3)CC1 (stereo not given in full)	i	-19%	1%	3%	-12%
CC1(COCC2CC2)COc2ccc(C(=O)Nc3cccc([S+](C)(=O)[O-])c3)cc2N1 (stereo not given)	i	?	-21%[70.6 µM]	i	100µM*
CCCCCNC(=O)c1ccc(-c2ccc(OC)nn2)cc1	nt	-21%[138 µM]	nt	nt	-19%[172 µM]
CCOC(=O)c1cccc(NC(=O)N2CC[C@@H](CC(=O)O)[C@@H](CC)C2)c1	i	-18%[174 µM]	6%[70.6 µM]	-6%[88.5 µM]	-13%[172 µM]
COc1ccccc1OCCCN1CCN(Cc2ccccc2)CC(O)C1 (stereo not given)	i	-24%	0%	i	?
CN(C)C(=O)c1cc(-c2ccc(Cl)cc2Cl)c2cnn(C)c2n1	nt	-8%	nt	2%	-8%
O=C(c1ccccc1)N1CCC2(CC1)C(=O)NCN2C(=O)Cc1ccc(O)cc1	nt	-16%	nt	i	-10%

Screens: PubChem, National Center for Advancing Translational Sciences (NCATS)
